# ELG1 genotoxic – genotoxicity induction in ELG1-luciferase HEK293T cells; HEK293T ELG1-luciferase reporter, luminescence, 16 h; Potency, µM (titrated, usually from 46 µM), for inactives: at the highest dose activity change, positive = activation, usual class: activators; hit rate 1.3% among 330,000; further: % of control where 0% means no effect; nearly all actives have a fitted effect of over 60% in size
#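 Step 1: seed 2,000 HEK293T ELG1-luciferase cells per well. Step 2: add compound or DMSO, incubate 16 hr at 37 °C. Step 3: ONE-Glo, 30 min at room temperature, read luminescence.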
# KinaseGlo FLuc – Kinase-Glo luciferase inhibition (counter-screen); Kinase-Glo luciferase, ATP luminescence, 8 min; Potency, µM (top dose mostly 38.3 µM), without a hit: top-dose activity change, negative = inhibition, most hits filed as inhibitors; hit rate 0.28% among 200,000; further: on the % scale 0 is the no-effect control and ±100 the full control effect; nearly all actives have a fitted effect of over 60% in size
#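 Inhibition of Kinase-Glo luciferase light generation was assessed at 10 uM ATP in pH 7.2 imidazole buffer, with luminescence measured after eight minutes at ambient temperature.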
# NPC1 promoter act – activators of NPC1 promoter; Potency, µM (doses to about 9.22 µM), for the others: at the highest dose activation, most hits filed as activators; Huh7 NPC1 promoter luciferase reporter, 24 h; hit rate 2.4% among 320,000; further: % of control where 0% means no effect; nearly all actives have a fitted effect of over 60% in size
#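 Compounds in DMSO were transferred onto Huh7 NPC1-luciferase reporter cells pre-incubated 2 h; after 24 h at 37 °C, Amplite reagent was dispensed and luminescence recorded 10 min later.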
# SMN2 splice enh – increases expression of the SMN2 splice variant | HEK293 SMN2-luciferase splicing reporter, luminescence, 30-36 h | Potency, µM (doses to about 46.1 µM), for the others: at the top dose activity change, positive = activation, most hits filed as activators | hit rate 2.8% among 210,000; further: % of control where 0% means no effect; nearly all actives have a fitted effect of over 55% in size
#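 HEK293 cells carry an SMN2 minigene-luciferase reporter in which exon 7 inclusion puts luciferase in frame. Cells were seeded at 2000 cells/well, attached for 10-12 hours, then exposed to compounds for 30-36 hours at 37C before ONE-Glo luminescence.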
# Rab9 prom act – activates the Rab9 promoter; Huh7 Rab9 promoter-luciferase reporter, luminescence, 24 h; Potency, µM (top dose mostly 9.22 µM), for the others: at the highest dose activation, negative = inhibition, most hits filed as activators; hit rate 2.8% among 320,000; AID 485297; further: % of control where 0% means no effect; nearly all actives have a fitted effect of over 60% in size
#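 Luminescence read-out: Huh7 cells stably expressing Rab9-luciferase, treated 24 h with compound at 37 °C, then lysed with luciferase reagent for 10 min at ambient before reading.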
# FLuc modulator – counter-screen for miR-21 project: firefly luciferase inhibitors or activators; Potency, µM (series often up to 57.5 µM), without a hit: at the highest dose activity change, negative = inhibition, actives largely listed as inhibitors; P08659; AID 588342; purified FLuc, Km substrates, luminescence inhibition; hit rate 6.9% among 360,000;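 further: plate controls were vehicle for no effect and reference inhibitor for full effect; nearly all actives have a fitted effect of over 55% in size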
# Target sequence (P08659 whole entry, looked up): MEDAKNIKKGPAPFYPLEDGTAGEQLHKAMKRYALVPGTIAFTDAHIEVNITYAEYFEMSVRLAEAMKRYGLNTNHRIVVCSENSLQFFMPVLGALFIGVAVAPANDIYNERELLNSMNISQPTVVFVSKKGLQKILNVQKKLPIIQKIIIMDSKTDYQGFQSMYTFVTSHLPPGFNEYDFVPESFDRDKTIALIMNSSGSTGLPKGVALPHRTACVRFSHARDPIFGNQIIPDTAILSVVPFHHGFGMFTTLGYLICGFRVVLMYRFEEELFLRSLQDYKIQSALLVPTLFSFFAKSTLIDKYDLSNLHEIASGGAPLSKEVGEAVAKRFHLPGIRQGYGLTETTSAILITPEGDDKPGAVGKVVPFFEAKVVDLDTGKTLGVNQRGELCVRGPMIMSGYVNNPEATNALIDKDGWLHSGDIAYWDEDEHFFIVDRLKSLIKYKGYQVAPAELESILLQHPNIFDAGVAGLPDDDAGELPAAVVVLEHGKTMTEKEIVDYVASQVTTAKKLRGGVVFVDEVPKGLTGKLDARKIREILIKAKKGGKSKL
#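 Purified P. pyralis luciferase (10nM final) with 10uM D-luciferin and 10uM ATP (Km levels) in 50mM Tris acetate pH 7.5, 10mM Mg acetate, 0.01% Tween-20, 0.05% BSA; qHTS 6-point titration, ~60 µM downward; luminescence read.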
# * marks the source's active call; other numbers are inactive results; u = inconclusive; x = no result shown; [ ] = remark or other dose. Only some compounds are listed: those with a hit (about 7.4% of all), similar ones and a draw of the others. The call rests on the fitted dose curve; in most records, active means well fitted curve in the direction sought with a large enough effect; inconclusive means small, poorly fitted or top-dose-only effect, or another doubt; inactive means no such curve, though single readings can be large; an effect the other way counts as inactive or inconclusive. Potency means the concentration at half of the fitted maximal effect.
SMILES,ELG1 genotoxic,KinaseGlo FLuc,NPC1 promoter act,SMN2 splice enh,Rab9 prom act,FLuc modulator
CCC(C)(C)C1CCc2[nH]nc(C(=O)N/N=C(\C)c3ccco3)c2C1 (stereo not given),u,x,3.2µM*,x,1.1µM*,2.4µM*
CCc1c(C(=O)NCCc2ccc(N3CCCCC3)cc2)[nH]c2ccc(Cl)cc12,x,x,-1%[46.1 µM],x,-12%[46.1 µM],x
O=C1C(Cl)=C(N2CCCCC2)C(=O)C(Cl)=C1c1cnc(N2CCCCC2)s1,-4%,-21%,-28%,-67%,-30%,9.5µM*
CCn1c(C(=O)N2CCC(C(=O)NCCc3ccc(OC)cc3OC)CC2)cc2sccc21,x,x,x,0%,x,-13%
CCSc1nncn1/N=C/c1ccc(OC)c(OC)c1,u,2%,8%,u,23%,u
O=C(CNC(=O)c1ccc(Br)o1)NCc1ccc(Cl)cc1Cl,11%,x,-4%,x,-5%,-14%
Cc1csc2nc(CSc3nc4ccccc4o3)cn12,u,-23%,4µM*,13%,u,21µM*
O=C(Nc1ccc2[nH]c(=S)sc2c1)Nc1ccccc1F,0.58µM*,x,0.11µM*,x,0.13µM*,21µM*
NS(=O)(=O)c1ccc(N/C=C/C(=O)c2ccc(Br)cc2)cc1,u,1%,u,u,2.8µM*,-13%
CC1=CC(=C(C#N)c2nc3ccccc3s2)C=C(C)N1Cc1ccco1,1%,-3%,2%,-16%,6%,4.8µM*
Cc1cc(N2CCN(C)CC2)ccc1NC(=O)c1c2c(nc3ccccc13)CCN(Cc1ccccc1)C2,23µM*,-2%,-41%,-70%,-32%,-8%
Cc1ccccc1Cn1c2ccccc2c2cnn(CC(=O)NCCCc3ccccc3)c(=O)c21,x,x,x,5%,x,0%
COc1ccc(NS(=O)(=O)c2ccc3oc(Nc4ccc5c(c4)OCCO5)nc3c2)cc1,3%,-5%,1%,7%,13%,19µM*
C/C(=N\NC(=O)c1ccccc1)c1ccccc1F,5.8µM*,-22%,1.4µM*,5.6µM*,0.56µM*,12µM*
CC1(C)Cc2c(sc(NC(=O)c3ccco3)c2C#N)CO1,u,1%,1.6µM*,u,3.2µM*,1.9µM*
c1ccc2sc(-c3ccncc3)nc2c1,u,x,3.2µM*,x,2.8µM*,15µM*
O=C(Nc1cccc(C(=O)N2CCCCC2)c1)c1nsc2ccccc12,x,x,x,x,x,5.4µM*
COc1cc(NC(=O)Nc2cccc3cccnc23)cc(OC)c1OC,6%,x,-2%,x,7%,19µM*
COCCOC(=O)c1ccccc1C(=O)OCCOC,x,x,x,-4%,x,x
Cc1nc(C(C)NC(=O)c2cc(COc3ccc(C)c(C)c3)on2)c(C)s1 (stereo not given),u,x,2.8µM*,x,3.2µM*,9.5µM*
COc1cc(/C=N/OCC(=O)NC2CCCCC2C)ccc1OCc1ccc(Cl)cc1 (stereo not given),18µM*,2%,u,u,2.8µM*,6.7µM*
CCOc1ccc(CC(=O)Nc2cccc(-c3ccc4nnc(C)n4n3)c2)cc1,u,-2%,-7%,3%,0%,-13%
Cc1ccccc1NC(=O)c1ccc(CN2CC(=O)N3CCCCC3C2=O)cc1 (stereo not given),-3%,x,-5%,x,1%,-2%
COC(=O)c1sccc1NC(=O)Nc1ccc(OC)c(OC)c1,-3%,x,-1%,x,-1%,u
COc1ccc(NC(=O)Cn2c(=O)n(Cc3ccco3)c(=O)c3cc(OC)c(OC)cc32)cc1,x,x,x,-15%,x,2%
SMILES,ELG1 genotoxic,KinaseGlo FLuc,NPC1 promoter act,SMN2 splice enh,Rab9 prom act,FLuc modulator
COc1cc(OC)c2c(=O)c(O)c(-c3ccc(OC)c(OC)c3)oc2c1,x,-1%,x,-4%,x,x
CCCc1ccc(Oc2cc(Cl)nc(N)n2)cc1,10%,-3%,4%,-3%[1.84 µM],u,-5%
C=C1c2cccc(C(F)(F)F)c2O[C@H](C(=O)OCC)C1OC (mixture of isomers),x,4%[39.9 µM],x,x,x,x
CC(=O)c1cc2c(cc1NC(=O)CSc1nc3ccccc3o1)OCO2,10µM*,2%,20%,u,u,0%
CCn1c(NCc2cccc(Cl)c2)nc2ccccc21,x,x,x,-3%,x,-2%
Cc1ccc(CNC(=O)CN2C(=O)COc3ccccc32)cc1,x,x,x,x,x,3%
CC(=O)c1ccc(NC(=O)CCc2c(C)nc3cc(-c4ccc(Cl)cc4)nn3c2C)cc1,x,x,x,-21%,x,17µM*
N#C/C(=C/c1ccc(Sc2nc3ccccc3[nH]2)o1)c1cccc(F)c1,-1%,2%,3%,-54%,8%,-2%
Nc1cc2sc(-c3ccc(C(=O)O)cc3)nc2cc1Cl,u,u,0.79µM*,1.4µM*,0.56µM*,0.67µM*
O=C(Nc1cccc(Cl)c1)Nc1nc(-c2ccc(Cl)cc2)cs1,-2%,-3%,-7%,-46%,-9%,-2%
O=C(Nc1ccc(Br)c(C(F)(F)F)c1)c1ccccc1,2%,2%,-4%,-13%,-1%,19µM*
Cc1cc2c(s1)c1c(C)nn(Cc3ccccc3F)c(=O)c1n2C,x,x,1%,x,1%,1%
CCCCOc1ccc(-c2cc(C(=O)NNC(=S)NCC)c3ccccc3n2)cc1,u,u,u,3.2µM*,u,0.076µM*
COc1ccc(/C=N/Nc2cn[nH]c(=O)c2Cl)cc1,21µM*,-4%,18%,u,24%,u
Cc1sc(N)nc1-c1ccc2c(c1)OCCO2,2%,x,23%,x,8%,u
Cc1ccccc1NC(=O)c1cccc(NC(=O)c2ccco2)c1,-1%,x,-3%,x,0%,u
COc1ccc(S(=O)(=O)Nc2cccc(-c3ccc(N4CCCC4)nn3)c2)cc1F,x,x,x,x,x,13µM*
Cc1ccc(NC(=O)CN2C(=O)COc3ccc(S(=O)(=O)N4CCCCCC4)cc32)cc1Cl,x,x,x,x,x,-13%
O=C(NCCS(=O)(=O)N1CCN(c2ccccc2)CC1)C(c1ccccc1)c1ccccc1,x,x,x,x,x,8%
Oc1ccc(CNc2cccc(C(F)(F)F)c2)c2cccnc12,x,x,0%,x,1%,-1%
COc1ccc(NC(=O)c2c(NCc3sccc3C)sc3c2CCCCC3)c(OC)c1,x,x,x,x,x,-17%
Cc1onc(-c2ccccc2)c1C(=O)NC(=S)NNC(=O)c1ccncc1,-1%,2%,0%,6%,-5%,0%
